Cycloheximide cs: Cycloheximide Counterscreen for Small Molecule Inhibitors of Shiga Toxin; cell reporter, cycloheximide protein synthesis inhibition counterscreen; AID 2314, 2010; max response, %; hit rate 12% among 300,000; in the data active = max response mostly above about 13%, no sharp cut-off; inactive = mostly below about 14%; also: read at 38.3 µM for the half of the compounds with a filed dose; 0% is about no effect
FBPA Giardia inh: qHTS Assay for Inhibitors of Fructose-1,6-bisphosphate Aldolase from Giardia Lamblia | A8B2U2 | AID 2451, 2010 | purified Giardia FBPA | hit rate 0.71% among 290,000 | Potency, µM (doses to about 59.6 µM), for inactives: at the highest dose activity, negative = inhibition, usual class: inhibitors; also: potency is read from the fitted curve at half-maximal effect; % is scaled to controls: 0 for no effect and ±100 for the full control effect; nearly all actives have a fitted effect of over 55% in size
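40 nM FBPA preincubated 10 min at RT with compound (up to 57.5 uM final), then substrate plus GAPDH/TPI/NAD/arsenate coupling and diaphorase/resazurin added. Fluorescence read after 20 min at RT, 525/598 nm.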
Shiga inhibitor: A qHTS for Small Molecule Inhibitors of Shiga Toxin; Vero cells, Shiga toxin protein synthesis inhibition reporter; inhibition, % at 38.7 µM; hit rate 9.2% among 290,000; in the data active = inhibition mostly above about 28%, no sharp cut-off; inactive = mostly below about 43%; also: 0% is about no effect
LmPK inhibitor: qHTS Assay for Inhibitors of Leishmania Mexicana Pyruvate Kinase (LmPK); hit rate 0.37% among 290,000; Q27686; purified LmPK, Kinase-Glo ATP luminescence, 1 h; Potency, µM (highest dose often 57.5 µM), without a hit: at the highest dose activity change, negative = inhibition, actives largely listed as inhibitors; also: potency is read from the fitted curve at half-maximal effect; % is scaled to controls: 0 for no effect and ±100 for the full control effect
Target sequence (Q27686 whole entry, looked up): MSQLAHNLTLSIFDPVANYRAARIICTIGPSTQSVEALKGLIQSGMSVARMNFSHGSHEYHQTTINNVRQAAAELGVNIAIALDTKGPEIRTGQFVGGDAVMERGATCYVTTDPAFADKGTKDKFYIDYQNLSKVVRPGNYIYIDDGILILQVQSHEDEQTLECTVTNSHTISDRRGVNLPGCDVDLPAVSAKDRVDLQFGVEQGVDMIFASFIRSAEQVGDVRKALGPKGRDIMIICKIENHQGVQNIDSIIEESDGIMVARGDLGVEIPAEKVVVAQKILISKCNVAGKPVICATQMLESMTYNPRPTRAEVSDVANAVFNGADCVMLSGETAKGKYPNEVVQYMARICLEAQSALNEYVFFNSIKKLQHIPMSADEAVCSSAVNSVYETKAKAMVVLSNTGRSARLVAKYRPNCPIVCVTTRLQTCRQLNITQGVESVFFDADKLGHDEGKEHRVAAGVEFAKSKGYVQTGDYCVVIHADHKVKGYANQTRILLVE
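Purified LmPK (0.1 nM) with 0.5 mM PEP and 0.1 mM ADP in imidazole buffer pH 7.2 with MgCl2/KCl, 1 h at room temperature. ATP formed was read by luciferase luminescence and normalized to no-enzyme and uninhibited controls.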
NS1 function inh: qHTS Assay for Inhibitors of Influenza NS1 Protein Function; AID 2326, 2010; hit rate 0.4% among 270,000; Potency, µM (top dose mostly 46.1 µM), without a hit: at the highest dose activity, positive = more growth; calls by dose curve; also: potency is read from the fitted curve at half-maximal effect; actives are rising curves; nearly all actives have a fitted effect of over 50% in size
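S. cerevisiae expressing influenza A NS1, grown in glucose, washed, then diluted 1:100 into pH 6.0 -URA galactose medium with 23 nl compound. Growth recovery read as OD600; NS1-free strain serves as control.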
* marks the source's active call; other numbers are inactive results; u = inconclusive; x = not tested or not shown; + = active, no number; [ ] = another dose, or the depositor's remark. Hits are enriched below; roughly 14% of the tested compounds scored in any of these assays. Unless noted, calls follow the shape of the dose curve; as a rule, active = well fitted curve in the direction sought with a large enough effect; inconclusive = small, poorly fitted or top-dose-only effect, or another doubt; inactive = no such curve, though single readings can be large; an effect the other way counts as inactive or inconclusive.

SMILES	Cycloheximide cs	FBPA Giardia inh	Shiga inhibitor	LmPK inhibitor	NS1 function inh
CC(=O)c1ccc(NC(=O)c2sc3nc(N4CCOCC4)c4c(c3c2N)CCCC4)cc1	21*	x	65*	-23%	u
COc1ccc2nc3ccccc3nc2c1	40*	u	69*	u	-36%
O=C(CC(Nc1ccccc1)c1ccc(F)cc1)c1ccccc1 (stereo not drawn)	73*	-3%	56*	1%	13%
COc1cc(N=Nc2cccc(S(N)(=O)=O)c2)c2ccccc2c1N	12	u	61	u	-3%
CCCC1(C(=O)OC)NC(c2ccc(OC)cc2OC)C2C(=O)N(c3cccc(C(C)=O)c3)C(=O)C21 (stereo not drawn)	2	7%	-7	7%	-5%
C=CCNC(=O)c1cc([N+](=O)[O-])cc2c(=O)[nH]c(Nc3ccc(Cl)c(Cl)c3)nc12	x	-10%	x	x	x
Cc1ccc(-c2nc(NCc3ccco3)n(S(C)(=O)=O)n2)cc1	-2	-7%	-8	-5%	x
N/C(=N\OC(=O)CN1C(=O)c2ccccc2C1=O)c1ccc(Cl)cc1	1	4%	11	3%	5%
CC1=NN(c2ccccc2)C(=O)/C1=C\c1c(C)[nH]n(-c2ccccc2)c1=O	6	3%	-5	5%	5%
O=C(O)[C@H](/C=C\c1ccccc1)c1ccccc1	x	x	x	x	8%
CCC(=O)Nc1c(-c2ccc(Cl)cc2)c(=O)c2ccccc2n1C	1	0%	-11	2%	1%
O=C(NC1CCCC1)c1cc(S(=O)(=O)N2CCCC2)ccc1Cl	0	x	7	-4%	-4%
COc1ccc(C(=O)NC(=S)Nc2nc(C)cc(C)n2)cc1Br	21*	-7%	3	3%	-36%
O=C(CCN1C(=O)c2ccccc2C1=O)N1CCCCCC1	13*	4%	32	-14%	1%
O=C(Nc1ccon1)c1csc2ccccc12	9.7*	0%	31	-2%	-35%
COC(=O)c1ccc(COc2ccccc2/C=C(\C#N)C(=O)Nc2ccc(C)cc2)cc1	87*	7%	99*	-2%	4%
O=C(Cc1ccc(Cl)cc1)Nc1ccc(Br)cn1	36*	4%	72*	1%	-3%
CCOC(=O)C1(CCCc2ccccc2)CCN(C(=O)CN2CCOC2=O)CC1	8	2%	9	2%	-4%
COc1ccc(/C=N/Nc2nc(C)cc(-c3ccccc3)n2)c(OC)c1	1	6%	-9	-2%	-5%
O=C(COc1ccccc1)Nc1nc2c(s1)CCCC2	39*	9%	83*	1%	-8%
O=C(Nc1nc(-c2ccccn2)cs1)C1COc2ccccc2O1 (stereo not drawn)	10	u	11	3%	-125%
N#CC(C#N)=Cc1ccccc1OCc1ccccc1	43*	-16%	23	0%	-51%
CCOc1ccc(NC(=O)Cc2ccccc2)cc1	93*	2%	104*	u	-9%
COc1cc(SC)ccc1C(=O)OCC(=O)NCC(C)C	25*	0%	32	-1%	x
COc1ccc(Cn2cccc(NC(=O)Nc3ccc(F)cc3)c2=O)cc1	2	u	-1	2%	-8%
SMILES	Cycloheximide cs	FBPA Giardia inh	Shiga inhibitor	LmPK inhibitor	NS1 function inh
COc1ccc(C)c2sc(NC(=O)C3=COCCO3)nc12	12*	-27%	27*	-7%	-1%
Cc1ccc(NC(=O)COC(=O)Cc2csc(-c3ccc(Cl)cc3)n2)cc1C	23*	21%	+	1%	-16%
O=C(/C=C/c1cccc([N+](=O)[O-])c1)c1ccccc1	x	0%	x	x	x
CCN(CC)c1ccc(C=N/C(C#N)=C(\N)C#N)cc1	28*	-16%	54*	4%	-12%
Cc1ccc(-c2csc3nc(CN(C)Cc4ccccc4)[nH]c(=O)c23)cc1	15	-1%	11	2%	x
O=C(NC1CCCCCC1)C1CCN(C(=O)c2ccc(Br)cc2)CC1	-2	x	-7	-14%	-4%
CSCCC1NC(=O)N(CC(=O)Nc2ccc(-c3ccccc3)cc2)C1=O (stereo not drawn)	21*	0%	66*	0%	-1%
Cc1ccc(N(C(=O)CCCC(=O)Nc2ccccn2)C(C(=O)NC2CCCC2)c2ccc(O)cc2)cc1C (stereo not drawn)	3	-6%	-5	1%	-6%
Cc1ccc(NC(=S)NCc2ccccn2)cc1	38*	-23%	108*	1%	-14%
O=S(=O)(Oc1ccccc1/C=N/n1cnnc1)c1ccccc1	-7	20µM*	-10	0%	-3%
O=C(Oc1ccccc1)C1O[C@@H]1c1ccccc1 (stereo partly drawn)	x	1%	x	x	x
CCNc1oc(COc2cccc(C)c2)nc1C#N	23*	-1%	48	-1%	-11%
Cc1ccc2[nH]c(-c3cccc(N)c3)cc2c1	30*	-8%	97*	-6%	4%
Cc1cccc(N(CC(=O)NCC2CCCO2)C(=O)CCC(=O)Nc2nccs2)c1 (stereo not drawn)	-5	x	-4	-2%	1%
Cc1ccc(CNC(=O)[C@H](Cc2ccccc2)NC(=O)C2CCNCC2)cc1	-1	u	-6	-9%	-14%
Cc1cc(C)c(OCC(=O)Nc2nnn(C)n2)c(Br)c1	-3	2%	2	1%	-9%
Cc1cc2nn(-c3cccc4ccccc34)nc2cc1N	22*	u	44*	0%	-48%
N#C/C(=C\c1cccc(O)c1)C(=O)N1CCCCC1	12	2%	x	2%	-8%
COC(=O)c1ccc(COc2cc(C)ccc2C)o1	46*	12%	91*	-1%	-7%
CCOC(=O)Cn1nnc(-c2cccc(OC)c2)n1	43*	7%	109*	-6%	-14%
COc1ccc(N2CC2c2ccncc2)cc1 (stereo not drawn)	5	20%	13	-1%	24%

Bioassay records: PubChem BioAssay, National Center for Advancing Translational Sciences (NCATS)
